The list is not random: actives were taken first. Their share in the collection is about 19%.
SARS PLpro yeast – SARS-CoV PLP inhibition in yeast. S. cerevisiae expressing SARS-CoV PLpro, growth rescue. 330,000 compounds, 0.19% hits. Potency, µM (top dose mostly 32.9 µM), for inactives: at the highest dose activity, positive = growth rescue, usual class: activators. AID 485353; calls by dose curve; further: potency means the concentration at half of the fitted maximal effect; 0% is about no effect; nearly all actives have a fitted effect of over 55% in size
CHX counter – affects cycloheximide protein synthesis inhibition readout, counter-screen. cell reporter, cycloheximide protein synthesis inhibition counterscreen. max response, %. 300,000 compounds, 12% hits. AID 2314; in the data active means max response mostly above about 13%, no sharp cut-off; inactive means mostly below about 14%; further: read at 38.3 µM for the half of the compounds with a filed dose; 0% is about no effect
Shiga toxin inh – Shiga toxin inhibition. AID 2315. 290,000 compounds, 9.2% hits. Vero cells, Shiga toxin protein synthesis inhibition reporter. inhibition, % at 38.7 µM; in the data active means inhibition mostly above about 28%, no sharp cut-off; inactive means mostly below about 43%; further: 0% is about no effect
Pf growth 48h – P. falciparum growth inhibition at 48 hours (one generation); Potency, µM (highest dose often 28.7 µM), for inactives: at the top dose activity change, negative = inhibition, actives largely listed as inhibitors; P. falciparum luciferase growth in erythrocytes, 48 h; 310,000 compounds, 5.9% hits; AID 504832; further: potency means the concentration at half of the fitted maximal effect; on the % scale 0 is the no-effect control and ±100 the full control effect
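Luminescence readout; reporter = integrated firefly luciferase in P. falciparum. RBC culture at 2% hematocrit, 0.1% parasitemia final, 37 C/5% CO2; decreased signal taken as growth inhibition.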
AMA1-RON2 inh – disrupts binding of P. falciparum AMA1 to RON2; 360,000 compounds, 0.2% hits; Potency, µM (top dose mostly 58.2 µM), for the others: at the top dose activity change, negative = inhibition, hits mostly inhibitors; AlphaScreen AMA1-biotinylated RON2 peptide binding;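 further: potency means the concentration at half of the fitted maximal effect; 0% = vehicle wells and -100% = peptide control; nearly all actives have a fitted effect of over 45% in size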
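AMA1 (3D7) with his tag at 25 nM final met compounds first, then biotinylated RON2 peptide at 25 nM; detection used donor plus acceptor beads, 10 µg/mL apiece, read by AlphaScreen after 30 min at room temperature.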
Pf growth 96h – P. falciparum growth inhibition at 96 hour, primary screen for plastid delayed-death inhibitors. P. falciparum luciferase reporter growth, 96 h. Potency, µM (series often up to 28.7 µM), for the others: at the highest dose activity change, negative = inhibition, usual class: inhibitors. 320,000 compounds, 6.9% hits. AID 504834; further: potency means the concentration at half of the fitted maximal effect; on the % scale 0 is the no-effect control and ±100 the full control effect
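P. falciparum expressing integrated firefly luciferase grown in erythrocytes (2% hematocrit, 0.05% parasitemia final) with compounds for 96 hours at 37 C, 5% CO2. Growth inhibition read as loss of luminescence after adding luciferase detection reagent.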
* marks the source's active call; other numbers are inactive results; ? = inconclusive; · = no result shown; + = active, no number; [ ] = dose if it differs, or a comment. Unless noted, the call rests on the fitted dose curve; in most records, active means well fitted curve in the direction sought with a large enough effect; inconclusive means small, poorly fitted or top-dose-only effect, or another doubt; inactive means no such curve, though single readings can be large; an effect the other way counts as inactive or inconclusive.

SMILES | SARS PLpro yeast | CHX counter | Shiga toxin inh | Pf growth 48h | AMA1-RON2 inh | Pf growth 96h
COc1ccccc1Cn1c(-c2ccccc2OC)nc2ccccc21 | -40.2% | -0.1 | -17.8 | · | -1.9% | ·
CCS(=O)(=O)c1nc(S(=O)(=O)c2ccc(Cl)cc2)c(N2CCc3ccccc3C2)s1 | -8.2% | -1.2 | -2.2 | 9.28µM* | 8.8% | 2.94µM*
Cc1cccc(OCC(=O)N/N=C\c2cc3c(cc2[N+](=O)[O-])OCO3)c1C | -0.2% | 8.3 | -10.6 | · | 2.6% | ?
Cc1cccc(C)c1NC(=O)C(c1ccccc1)N1CCC(c2ccccc2)CC1 (centres undefined) | · | · | · | · | -0.9% | ·
Cc1cccc(NC(=O)c2ccc(C(=O)c3ccccc3)o2)c1 | -1.5% | 36.8* | 72.7* | -19.6% | ? | ?
O=C(Nc1c(Cl)cccc1Cl)C1CCN(C(=O)c2cccs2)CC1 | 2.2% | 3.9 | -10.9 | 3.1% | -4.4% | 9.8%
Cc1nc(NC(=O)c2ccc(Br)o2)ccc1Br | -11.9% | 36.1* | 63.1* | 32.1% | 1.2% | 74.2%
Cc1ncc([N+](=O)[O-])n1CC(=O)Nc1ccccc1Cl | · | · | · | · | -12.0% | ·
COc1ccc(-c2nc3n(n2)C(c2cccnc2)C(C(N)=O)=C(C)N3)cc1 (centres undefined) | 4.0% | -4.1 | 4.3 | -10.4% | -2.3% | 11.7µM*
O=[N+]([O-])c1cc(/C=N/N2CCCCC2)ccc1Cl | -1.3% | 17.7* | 72.1* | 51.0% | ? | 55.9%
CN1CCN(c2ccc(CNC(=O)c3ccco3)cc2)CC1 | -0.8% | 13.7 | 7.6 | 42.4% | 64.7% | 45.2%
Cc1ccccc1CSc1nn2c(=O)c(C)nnc2s1 | -3.2% | -2.8 | -5.1 | 5.22µM* | 2.3% | ?
CCc1nc(SCc2ccc(OC)c(Br)c2)n[nH]1 | -5.7% | 10.1 | 68.9 | -4.4%[0.00184 µM] | 29.2% | 22.4%
CCN(CC)C(=O)COc1coc(CN2CCN(c3ccccc3F)CC2)cc1=O | -7.3% | -2.1 | -2.6 | -7.0% | 37.8% | 9.28µM*
S=c1[nH]nc(-c2ccncc2)n1/N=C/c1cn(-c2ccccc2)nc1-c1ccc(Cl)cc1 | -0.8% | -2.0 | -12.6 | ? | 57.3% | ?
CCCN(CCc1cccs1)[C@H]1CCc2c(O)cccc2C1 | · | · | · | 6.75µM* | · | 1.51µM*
CCCS(=O)(=O)NC(=O)C1(C)CCN(C(=O)c2cc(F)cc(F)c2)C1 (centres undefined) | · | · | · | · | 1.8% | ·
COc1cccc(C(=O)NCC(=O)N/N=C/c2cccnc2)c1 | -4.9% | -3.0 | -3.5 | 18.1% | 12.4% | 26.6%
COc1ccc(NC(=S)Nc2cccc3ccccc23)cc1OC | 16.4% | 30.0* | 17.9 | ? | 78.6% | ?
O=C(N/N=C/c1cccc(Oc2ccccc2)c1)c1ccccc1F | -8.7% | 72.9* | + | ? | · | ?
CCCCCCOC(=O)C[N+](C)(C)CCOC1CC2CCC1(C)C2(C)C (centres undefined) | -18.3% | 19.3* | 17.3 | 1.65µM* | 47.9% | 0.738µM*
CCCC[C@H](CN(N=O)[C@@H](Cc1ccccc1)CN(C)N=O)N(CCc1ccccc1)N=O | 1.0% | -1.0 | -7.5 | ? | -14.4% | ?
N#Cc1c(C(F)(F)F)cc(-c2ccc(Cl)c(Cl)c2)nc1SCCN1CCOCC1 | -7.3% | -2.8 | -16.4 | ? | -2.4% | 2.33µM*
Cc1cc(C)n(-c2ccc(N3CCOCC3)nn2)n1 | 1.0% | 32.9* | 56.7* | 71.8% | 1.4% | 39.2%
CCN(CC)C(=O)c1cccc(NC(=O)c2cc(-c3ccccn3)nc3ccccc23)c1 | -2.1% | · | · | 5.0% | 15.0% | -10.4%
SMILES | SARS PLpro yeast | CHX counter | Shiga toxin inh | Pf growth 48h | AMA1-RON2 inh | Pf growth 96h
COc1ccccc1COC(=O)Nc1c(C)nn(C)c1Cl | -0.5% | -1.6 | -5.6 | 5.1% | -9.5% | -10.3%
Cc1noc(C)c1NC(=O)Nc1cccc2c1O[C@H](CN(C)C(=O)Nc1ccc3c(c1)OCO3)[C@@H](C)CN([C@H](C)CO)C2=O | -1.9% | · | · | · | 18.3% | ·
O=c1cc(-c2ccco2)oc2c1ccc1ccccc12 | -5.1% | 3.3 | 24.3 | · | -0.3% | 70.8%
CCN(CC(=O)NC(C)(C)C)Cc1nc2c(Br)cc(Br)cc2c(=O)[nH]1 | -0.2% | -2.9 | -7.9 | 11.7µM* | 76.7% | 9.28µM*
CCC(C)OC(=O)C[N+](C)(C)CCOC1CC2CCC1(C)C2(C)C (centres undefined) | 0.9% | 8.6 | 8.0 | 0.928µM* | -11.5% | 36.2%
COc1cc(OC)cc(C(=O)NC(C(=O)Nc2ccc3nc(C)sc3c2)C(C)C)c1 (centres undefined) | 10.0% | · | · | 3.29µM* | -2.0% | 6.57µM*
CN1CCC(=NNC(=O)c2ccco2)CC1 | -2.1% | 66.6* | 78.6* | 53.4% | 24.1% | ?
Cc1cc(C(F)F)n2nc(C(=O)Nc3sc4c(c3C#N)CCC(C)C4)nc2n1 (centres undefined) | -2.4% | -6.1 | -13.6 | 21.3% | 6.9% | -57.5%
Cc1csc(NC(=O)c2nn(C)c(C)c2[N+](=O)[O-])n1 | 7.9% | 24.8* | 52.2* | 102.6% | -4.8% | 114.3%
CC(C)CCOC(=O)C[N+](C)(C)CCOC1CC2CCC1(C)C2(C)C (centres undefined) | -3.2% | 0.9 | -6.7 | ? | 0.9% | 246.2%
CCOc1ccc(Nc2n[nH]c(=S)s2)cc1 | -10.1% | 12.1 | 42.7 | ? | 34.3% | 2.94µM*
CC(=O)Nc1ccc(S(=O)(=O)NCC(=O)OCC(=O)N2CC(C)OC(C)C2)cc1 (centres undefined) | -0.9% | · | · | · | 1.2% | ·
O=C(c1ccccc1)c1cccc(NC(=O)c2ccc(Br)o2)c1 | -34.0% | 39.0* | 94.6 | ? | -25.4% | ·
COC(=O)Cn1c(CCC(=O)O)ccc1-c1ccccc1 | -4.5% | -6.7 | -7.1 | · | -7.4% | 8.28µM*
CN(C[C@H](CC1CCCCC1)N(C[C@H](Cc1ccccc1)N(CCc1ccccc1)N=O)N=O)N=O | -0.1% | -3.0 | -3.8 | 13.1µM* | -2.4% | ?
Cc1cc(C)n(Cc2cccc(C(=O)N/N=C/c3cccnc3)c2)n1 | 1.1% | 10.0* | -3.8 | 9.0% | 30.9% | 1.1%
Cc1ccc(C23OC(=O)C(C)(C)C2OC(=O)C3(C)C)cc1 (centres undefined) | 11.2% | 6.9 | -5.4 | 9.28µM* | -3.0% | 13.1µM*
COc1ccc(CN2CC(C(=O)NCc3cccc(OC)c3)CC2=O)cc1 (centres undefined) | -5.3% | -0.6 | -13.1 | 45.4% | 6.7% | -0.8%
